PI5P4K alpha inh: inhibitors of human PI5P4K alpha | P48426 | PI5P4Kalpha enzyme, ADP-Glo luminescence, 60 min; hits give low values | max response, % | actives 1.2% (n = 330,000); active = max response of -50% or lower; inconclusive = between -30% and -50%; inactive = -30% or higher; also: value at the top dose of about 77 µM; % is scaled to controls: 0 for no effect and ±100 for the full control effect
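Luminescence from ADP-Glo served as readout of PI5P4Kalpha activity in a qHTS format. Reaction: enzyme, substrate, compound, ATP at 5 microM final, 60 min at RT.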
HP1b chromo inh: blocks HP1-beta chromodomain binding to methylated histone tails. P83916. AlphaScreen HP1-beta / biotin-H3K9me3 peptide binding. Potency, µM (series often up to 114 µM), for the others: top-dose activity change, negative = inhibition, hits mostly inhibitors. actives 0.56% (n = 390,000); also: potency is read from the fitted curve at half-maximal effect; nearly all actives have a fitted effect of over 70% in size
Target sequence (P83916 whole entry, looked up): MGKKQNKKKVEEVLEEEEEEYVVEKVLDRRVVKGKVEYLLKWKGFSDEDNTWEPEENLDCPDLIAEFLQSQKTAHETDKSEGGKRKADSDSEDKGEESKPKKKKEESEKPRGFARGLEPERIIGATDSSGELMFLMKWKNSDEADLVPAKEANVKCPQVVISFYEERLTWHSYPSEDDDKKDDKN
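HP1-beta protein (50 nM final) preincubated 30 min at room temperature with biotinylated H3(1-18)K9me3 peptide (50 nM) in PBS pH 7.4, 0.01% Tween-20, then compound added for 30 min. AlphaScreen streptavidin donor/nickel chelate acceptor beads (10 ug/mL final), 30 min dark, luminescence read.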
L3MBTL1 inh: blocks human L3MBTL1; Q9Y468; AlphaScreen L3MBTL1–H3K9me1 peptide binding; Potency, µM (highest dose often 57.1 µM), without a hit: at the highest dose activity, negative = inhibition, hits mostly inhibitors; actives 0.66% (n = 230,000); AID 485360; also: potency is read from the fitted curve at half-maximal effect; % is scaled to controls: 0 for no effect and ±100 for the full control effect; nearly all actives have a fitted effect of over 60% in size
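First, the protein-peptide complex forms for 30 min at room temperature (L3MBTL1 50 nM, biotinylated H3K9me1 peptide 75 nM). Next, compounds are pin-transferred and incubated 30 min. Finally, AlphaScreen beads are added and read after 30 min.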
BAZ2B inh: BAZ2B (human) inhibition; Q9UIF8; AlphaScreen BAZ2B-H3K14Ac peptide displacement; Potency, µM (highest dose often 114 µM), without a hit: at the top dose activity change, negative = inhibition, most hits filed as inhibitors; actives 4.4% (n = 360,000); also: potency is read from the fitted curve at half-maximal effect; % is scaled to controls: 0 for no effect and ±100 for the full control effect; nearly all actives have a fitted effect of over 60% in size
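AlphaScreen displacement: compounds (up to 110uM) incubated 30 min at room temperature with a preformed 50 nM BAZ2B/50 nM biotinylated H3K14Ac peptide complex in PBS pH 7.4 with Tween-20. Donor and acceptor beads at 10 ug/mL final added, 20 min light-protected before reading.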
KDM4E inh: JMJD2E (human) inhibition; Potency, µM (titrated, usually from 57.1 µM), inactives show at the top dose activity change, negative = inhibition, usual class: inhibitors; actives 1.6% (n = 230,000); B2RXH2; JMJD2E catalytic domain, FDH-coupled NADH fluorescence (FDH is formaldehyde dehydrogenase); active = well fitted inhibition curve with a large enough effect, not every such curve was filed as active; inconclusive = small, poorly fitted or top-dose-only effect, or another doubt; inactive = no such curve, though single readings can be large or run the other way;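 also: potency is read from the fitted curve at half-maximal effect; 0% = wells with enzyme and -100% = buffer wells without enzyme; nearly all actives have a fitted effect of over 50% in size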
Target sequence (B2RXH2 1-337 limits assumed): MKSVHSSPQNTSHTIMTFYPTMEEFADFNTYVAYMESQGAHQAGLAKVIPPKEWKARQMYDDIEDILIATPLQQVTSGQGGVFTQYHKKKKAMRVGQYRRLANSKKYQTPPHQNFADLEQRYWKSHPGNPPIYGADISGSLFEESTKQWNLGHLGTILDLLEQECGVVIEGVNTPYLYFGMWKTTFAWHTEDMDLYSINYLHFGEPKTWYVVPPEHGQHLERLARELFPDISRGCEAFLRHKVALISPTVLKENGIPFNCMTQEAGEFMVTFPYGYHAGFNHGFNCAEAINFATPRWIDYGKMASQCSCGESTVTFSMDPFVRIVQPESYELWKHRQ
JMJD2A Tudor: blocks the human JMJD2A Tudor domain. AlphaScreen JMJD2A-Tudor / H3K4me3 peptide binding. actives 4.4% (n = 390,000). Potency, µM (titrated, usually from 114 µM), for the others: at the top dose activity change, negative = inhibition, hits mostly inhibitors. O75164; also: potency is read from the fitted curve at half-maximal effect; % is scaled to controls: 0 for no effect and ±100 for the full control effect; nearly all actives have a fitted effect of over 50% in size
Active calls of the source: *; ? = inconclusive; . = no result given; ! = repeats disagree; [ ] = another dose, or the depositor's remark. Only some compounds are listed: those with a hit (about 5.7% of all), similar ones and a draw of the others. Unless noted, calls follow the shape of the dose curve; as a rule, active = well fitted inhibition curve with a large enough effect; inconclusive = small, poorly fitted or top-dose-only effect; inactive = no such curve, though single readings can be large or run the other way.

SMILES	PI5P4K alpha inh	HP1b chromo inh	L3MBTL1 inh	BAZ2B inh	KDM4E inh	JMJD2A Tudor
O=C(c1ccc(CS(=O)(=O)c2c(Cl)cccc2Cl)o1)N1CCN(c2ccccc2)CC1	.	10%	.	?	.	-32%
COc1ccc(-c2nnc(SCC(=O)Nc3cccc(F)c3)s2)cc1	.	27%[57 µM]	.	2%	.	-8%
c1nnc(NC2=NCCC2)s1	1	-6%	.	-4%	2%	8.9µM*
O=C1C[C@@H](c2ccc(O)cc2)Oc2cc(O)cc(O)c21	-4	31%	9%	0%	-1%	-1%
O=C(NCCCCCCNC(=O)c1cncc(O)c1)c1cncc(O)c1	2	16%	.	50µM*	?	16µM*
O=C(O)c1ccc(N=Nc2c(O)ccc3ncccc23)cc1	?	?	.	1.6µM*	.	7.9µM*
OC(CNCc1ccccc1)COCc1ccc(Cl)cc1 (configuration not stated)	1	35%	-10%	50µM*	-8%	-17%[57.1 µM]
COCCn1c(=S)[nH]c2cc(C(=O)N3CC(C)CC(C)C3)ccc2c1=O (configuration not stated)	1	42%	.	-31%	.	-11%
CCOc1ccc(C(=O)c2ccc(OCC)c(N)c2)cc1N	2	-12%	-5%	-29%	-2%	?
COC(=O)Cn1c(=NC(=O)c2ccc(S(=O)(=O)N3CCc4ccccc4C3)cc2)sc2cc(OC)ccc21	-4	39%	15%	2%	?	-4%
CCOC(=O)c1ccc(NC(=O)CSc2ccc(-c3sc(C)nc3C)nn2)cc1	.	9%[57 µM]	.	2%	.	-6%
Cc1cccc(C)c1-n1c(C)cc(/C=N/NC(N)=S)c1C	-3	-63%	.	45µM*	5%	50µM*
COc1ccccc1-c1nc(C(N)=O)c2[nH]c(=O)n(-c3cccc(C)c3)c2n1	-14	11%	3%	?	?	-30%
C/C(=N\NC(=O)c1c[nH]c2ccccc12)c1ccco1	.	18%	.	-9%	88%	-23%
COc1ccc(N=Nc2[nH]c3ccc(C)cc3c2O)cc1	-5	24%	-12%	?	-16%	4%
COc1ccc(C2c3c(nc(C)[nH]c3=O)Oc3ccc4ccccc4c32)cc1OC (configuration not stated)	.	.	.	.	.	-12%
O=C(c1ccc(F)cc1F)N1CCCc2ccccc21	-2	45%	.	3%	.	-15%
NC(=O)C1=C(N=C2CCCCC2)CCCC1	3	30%	.	.	.	-6%
O=C(COc1ccc2ccccc2c1)NCC1CCCO1 (configuration not stated)	1	32%	.	3%	.	-1%
COc1ccc(N2CCN(CC(=O)Nc3ccc(SC(F)F)cc3)CC2)cc1	-5	-15%	-19%	40µM*	3%	?
Cc1c(C2=CCN(S(=O)(=O)c3ccc(CC(C)C)cc3)CC2)c2ccccc2n1CC(=O)N1CCCC1	.	19%	.	-25%	.	-26%
CSc1cccc(Nc2cc(C(=O)NCCCN(C)c3ccccc3)c3ccccc3n2)c1	.	18%	.	-18%	.	?
OC[C@@H]1CN(Cc2ccc3c(c2)OCO3)C[C@H](n2cnc3c(NC4CC4)ncnc32)O1	5	.	.	.	.	.
C=C(c1ccccc1)c1ccc(N(C)C)cc1	11	?	.	?	.	45µM*
COc1ccc(-c2c[n+]3c4n2CCCCC4=C(c2ccc(Br)cc2)C3)cc1	.	-13%	-11%	40µM*	?	56µM*
SMILES	PI5P4K alpha inh	HP1b chromo inh	L3MBTL1 inh	BAZ2B inh	KDM4E inh	JMJD2A Tudor
C=C(C)C(=O)Nc1cccc(C2=NOC3(C2)C[C@@H](C(N)=O)N(C(=O)/C=C/C=C/C)C3)c1 (some centres not stated)	-50*	?	.	2µM*	-14%	3.2µM*
Brc1cccc(OCCCNC2CCCC2)c1	1	16%	8%	?	.	16µM*
Fc1ccccc1NC(=S)Nn1cnnc1	-11	-21%	.	-24%	.	50µM*
CC(C)CCC(CC(C)O)c1n[nH]c(=S)n1-c1ccccc1 (configuration not stated)	-2	8%	4%	10%	-7%	8.9µM*
COc1ccc(NC(=O)C2CCCN2C(=O)NC2CCCCC2)c(OC)c1 (configuration not stated)	-3	53%	.	-13%	.	3%
COc1cc(CNCCc2c[nH]c3ccccc23)ccc1OCc1ccccc1F	.	?	-15%	35µM*	-6%	40µM*
COc1cc(C2C(C(=O)c3ccc(C)o3)=C(O)C(=O)N2CCCn2ccnc2)cc(OC)c1OC (configuration not stated)	-10	4%	.	?	.	-3%
CCCN(C(=O)NCc1noc2ccc(C)cc12)c1ccc(Cl)c(Cl)c1	.	94%	.	3%	.	26%
O=C1C2CC=CCC2C(=O)N1c1ccc(N2CCN(c3ccccn3)CC2)c([N+](=O)[O-])c1 (configuration not stated)	2	2%	.	8.9µM*	0%	?
O=C(CSc1ccc(-c2ccccn2)nn1)NC1CCCCC1	1	30%	.	4µM*	?	3.5µM*
C/C=C/C=C\C(=O)Nc1cccc(C2=NOC3(C2)C[C@@H](C(N)=O)N(C(=O)/C(C)=C/C)C3)c1 (some centres not stated)	-11	-25%	.	-8%	-2%	?
[O-]/C(=C(\C(=S)Nc1cccc2ccccc12)[n+]1ccccc1)c1ccc(OC(F)F)cc1	-1	-24%	?	35µM*	?	-29%[57.1 µM]
CCN(CC)c1ccc(/C=N/N2CCN(Cc3ccc(C)cc3C)CC2)c(O)c1	7	20µM*	-8%	10µM*	3%	22µM*
Cc1c(Cl)cccc1NC(=O)N1CCC(CN2CCCC2)CC1	.	29%	.	0%	.	4%
O=c1cc2c(n[nH]1)CCCC2	3	22%	1%	?	-2%	56µM*
O=C(NNc1ccccc1)C(=O)NNS(=O)(=O)c1ccc([N+](=O)[O-])cc1	1	11%	8%	-27%	-1%	3.2µM*
C=CCc1c(C)nc(C)nc1N/N=C/c1ccc([N+](=O)[O-])cc1	4	17%	.	-25%	-17%	-12%
O=C(Nc1cccc2ncccc12)c1ccc(Cl)cc1	2	?	?	11µM*	.	3.2µM*
OC1(c2ccccc2)CN(c2ccccc2)C2=[N+]1CCS2 (configuration not stated)	-3	1%	-10%	40µM*	-8%	-20%
CCS(=O)(=O)N1CC(=O)N(c2cccc(C)c2C)C(C)(C(=O)NC2CCCCC2)C1 (configuration not stated)	.	30%	.	3%	.	-5%
Cc1cccc(N2CCN(C(=O)CN3CCOc4ccccc43)CC2C)c1 (configuration not stated)	-10	-15%	.	?	-3%	?

Compound activity as filed in PubChem BioAssay.
